# CDK5 inh = CDK5/p35 (human) kinase inhibition | Q00535+Q15078 | Recombinant CDK5/p35, ADP-Glo luminescence, 60 min | inhibition, % at 10 µM | actives 0.01% (n = 330,000) | AID 488839;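 active = highest replicate inhibition of at least 50% and at least 75% of replicates reaching 50%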
# Target sequence (Q00535 whole entry, looked up): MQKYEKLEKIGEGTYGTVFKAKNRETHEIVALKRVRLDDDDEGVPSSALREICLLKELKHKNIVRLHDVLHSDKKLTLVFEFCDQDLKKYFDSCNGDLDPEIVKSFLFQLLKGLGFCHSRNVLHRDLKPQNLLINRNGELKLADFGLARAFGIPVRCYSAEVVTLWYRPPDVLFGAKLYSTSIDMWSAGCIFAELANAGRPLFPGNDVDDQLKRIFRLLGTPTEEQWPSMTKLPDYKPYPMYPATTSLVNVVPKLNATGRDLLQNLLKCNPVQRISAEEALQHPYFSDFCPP
# Target sequence (Q15078 whole entry, looked up): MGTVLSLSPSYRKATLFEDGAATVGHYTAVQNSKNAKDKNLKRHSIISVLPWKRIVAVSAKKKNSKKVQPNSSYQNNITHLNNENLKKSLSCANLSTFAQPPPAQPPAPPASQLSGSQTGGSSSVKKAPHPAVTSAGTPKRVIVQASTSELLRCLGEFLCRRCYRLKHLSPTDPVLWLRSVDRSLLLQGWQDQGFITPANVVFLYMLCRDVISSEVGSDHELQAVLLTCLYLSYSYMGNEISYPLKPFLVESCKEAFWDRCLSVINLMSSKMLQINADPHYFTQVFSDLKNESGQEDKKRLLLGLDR
# esBAF inh = SWI/SNF esBAF complex inhibition. mouse ES cells, Bmi1-luciferase knock-in reporter, 24 h; 100% = twice the neutral-well signal. AID 602393. actives 2% (n = 350,000). reporter increase, % at 12.5 µM; in the data active = activation above about 40%;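 also: a rise in the Bmi1 reporter signal indicates esBAF inhibition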
# SMARCA2 activ = SMARCA2 function activation, primary screen; MG213 cells, MMTV-luciferase reporter, dexamethasone, overnight; activation, % at 9.1 µM; actives 1% (n = 370,000); AID 652017; in the data active = activation above about 7.8%
# Rtt109 HAT inh = inhibitors of Candida albicans Rtt109/Vps75 histone acetyltransferase. purified Rtt109/Vps75, ThioGlo CoA-SH fluorescence, 4 h. inhibition, % at 34.9 µM. actives 0.16% (n = 330,000). AID 540336;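 active = inhibition of at least 50% in every replicate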
# DYRK1A inh = Dyrk1A (rat) kinase inhibition | Q63470 | ADP-Glo luminescence, NFATc1 peptide | inhibition, % at 12.5 µM | actives 0.43% (n = 310,000); in the data active = inhibition above about 50%
# dFosB act = activators of mouse delta FosB homodimer | activation, % at 25 µM | purified delta FosB, TAMRA-CDK5 oligo fluorescence polarization; percent of positive-control signal above neutral wells | P13346 | actives 0.99% (n = 340,000);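 active = mean activation above about 17%, with every replicate also reaching it, limit read from the data, passing the limit was not always enough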
# Numbers stand for hits; i = inactive; ? = inconclusive; nt = no result given. Hits are enriched below; roughly 3.2% of the tested compounds scored in any of these assays.
SMILES,CDK5 inh,esBAF inh,SMARCA2 activ,Rtt109 HAT inh,DYRK1A inh,dFosB act
CCc1cc(-c2ccc3c(c2)COc2c4ccccc4nn2-3)on1,i,i,i,i,nt,i
CCCc1cc(C(=O)Nc2cccc(Cl)c2C)no1,i,58,i,i,i,i
O=C(C[C@H]1C=C[C@@H](NS(=O)(=O)c2cccc(F)c2)[C@H](CO)O1)NCc1ccc2c(c1)OCO2,nt,i,nt,nt,nt,nt
CSc1ccccc1OCc1cc(C(=O)NCCc2ccco2)no1,i,65,i,i,i,i
Cc1ccc(-c2csc3nnc(SCC(=O)Nc4nsc(-c5ccccc5)n4)n23)cc1,i,i,i,i,i,i
COc1ccc(Cl)cc1NC(=O)c1nnn(CC(=O)Nc2ccc(C)c(C)c2)c1N,i,i,i,i,i,125.0
COc1ccc(-c2ccc(C(=O)Nc3ccc4c(c3)OCO4)c3occc23)c(C)c1,nt,59,i,nt,nt,nt
Cc1ccccc1CNC(=O)Nc1ccc(Cl)cc1,i,61,i,i,i,i
COc1ccc(C)cc1NC(=O)c1ccc2c(c1)OCO2,i,i,i,i,i,i
O=C(C[C@H]1CC[C@H](NC(=O)CC2CC2)[C@@H](CO)O1)NCc1ccc(-c2ccccc2)cc1,nt,i,nt,nt,nt,nt
C[C@H](CO)N1C[C@H](C)[C@@H](CN(C)C(=O)c2ccccc2)OCCCC[C@H](C)Oc2ccc(NS(=O)(=O)c3ccc(Cl)cc3)cc2C1=O,nt,i,nt,nt,nt,nt
CCc1ccc(-c2nc(SCC(=O)c3c(N)n(C4CC4)c(=O)[nH]c3=O)n[nH]2)cc1,i,i,i,i,nt,42
CCCCc1c(C)c2ccc(OCC(C)=O)cc2oc1=O,i,63,i,i,i,i
COc1cccc(C(=O)Nc2ccccc2)c1,i,52,i,i,i,i
c1ccc(OCc2nc3ccccc3[nH]2)cc1,i,51,i,i,i,i
CCN(CC)C(=S)SCC(=O)Nc1ccc(F)cc1,i,nt,i,i,nt,i
COc1cccc(Nc2nc(-c3cccc(N4C(=O)c5ccccc5C4=O)c3)cs2)c1,i,?,i,i,i,i
CNC(=O)C[C@@H]1CC[C@H]2[C@H](COc3ccc(NC(=O)Nc4cccc(C)c4)cc3C(=O)N2C)O1,nt,i,nt,nt,nt,nt
C[C@H]1CN([C@@H](C)CO)C(=O)c2cc(NC(=O)C3CCCCC3)ccc2O[C@@H]1CN(C)S(=O)(=O)c1cn(C)cn1,nt,i,nt,nt,nt,nt
N#C/C(=C(/O)c1ccco1)c1nc2ccccc2s1,i,58.0,i,i,i,i
COCc1cn(CC[C@H]2CC[C@@H](NC(=O)CCN3CCCCC3)[C@@H](CO)O2)nn1,nt,i,nt,nt,nt,nt
CCCN1CCN(CCCNC(=O)c2cc3c(=O)oc4ccc(C)cc4c3s2)CC1,i,i,i,i,i,i
O=C(NC(=S)Nc1cccc(NC(=S)NC(=O)c2ccccc2)c1)c1ccccc1,i,66.3,i,i,i,i
C[C@H](CO)N1C[C@H](C)[C@@H](CN(C)S(=O)(=O)c2cccs2)Oc2c(NS(C)(=O)=O)cccc2C1=O,nt,i,nt,nt,nt,nt
O=[N+]([O-])c1ccc(COc2cccc3cccnc23)cc1,i,82.9,i,i,i,i
SMILES,CDK5 inh,esBAF inh,SMARCA2 activ,Rtt109 HAT inh,DYRK1A inh,dFosB act
Nc1nc2ccc(C(=O)Nc3ccc(N4CCOCC4)cc3)cc2s1,i,51,i,i,i,i
CC(C)CC#Cc1ccc2c(c1)O[C@@H](CN(C)S(=O)(=O)c1cccc(F)c1)[C@H](C)CN([C@@H](C)CO)S2(=O)=O,nt,i,nt,nt,nt,nt
COc1ccc(C(=O)Nc2cccc3c2CCCC3)cc1,i,48,i,i,i,i
CC1CC(C)CN(C(=O)c2cc3ccccc3o2)C1 (stereo unspecified),i,58,i,i,i,i
COC(=O)c1ccc(COc2ccc(C)c(C)c2)o1,i,58.5,i,i,i,i
CCNc1nc(N)c(C(=O)c2ccc(Cl)s2)s1,i,43,i,i,i,i
Cc1nn(-c2ccccc2)c(N)c1N=Nc1ccc(Cl)cc1,i,80,i,nt,i,i
Cc1ccc(C(=O)Nc2cccc(-c3cnc4ccccc4n3)c2)cc1,i,i,i,i,i,i
COc1cc2ccccc2cc1C(=O)Nc1ccc(Cl)cn1,i,67,i,i,i,i
C[C@@H]1CCCCO[C@@H](CN(C)C(=O)CCCN(C)C)[C@@H](C)CN([C@@H](C)CO)C(=O)c2cc(NC(=O)Nc3ccc(C(F)(F)F)cc3)ccc2O1,nt,i,nt,nt,nt,nt
CC(C)C#Cc1cnc2c(c1)C(=O)N([C@H](C)CO)C[C@@H](C)[C@H](CN(C)C(=O)c1cccc(F)c1)O2,nt,i,nt,nt,nt,nt
C[C@@H]1CN([C@H](C)CO)C(=O)Cc2cc(NC(=O)c3ccncc3)ccc2O[C@H]1CN(C)Cc1ccncc1,nt,i,nt,nt,nt,nt
